The text below walks through data of PubChem BioAssay (NCATS).

SMILES strings stand for the structures. Inconclusive results are not listed. Active and inactive are the calls of the source. Calls come from the whole dose curve; as a rule, active = well fitted inhibition curve with a large enough effect; inconclusive = small, poorly fitted or top-dose-only effect; inactive = flat fitted curve, though single readings scatter. Where a SMILES comes first, the peptide text is derived from it. The star is where a group is joined. Cbz = O=C(OCc1ccccc1)*; CH2Cl = ClC*
Potency is the fitted concentration of half-maximal effect.

In the experiment the test system is HEK293. Nature of the experiment: Cytotoxic Profiling of Annotated Libraries Using Quantitative High-Throughput Screening (AID 1296008). Note: nearly all actives have a fitted effect of over 60% in size. The following applies: Five cell lines viability, CellTiter-Glo ATP luminescence, 48-72 h; max response: active compounds read low. An outline of the steps: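 Cells exposed to compounds for 48 or 72 hr at 37 degrees Celsius. Viability read as ATP-coupled luminescence with CellTiter-Glo after 10 min at room temperature.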
Take `Cc1nc(Nc2cnn(C3CCNCC3)c2)nc2c1N(C)C(=O)c1cc3ccccc3cc1N2C`: the Potency is 25.9 µM (active).

In the case of `COc1cc2c(NC3CCN(C(C)C)CC3)nc(N3CCC(F)(F)CC3)nc2cc1OCCCN1CCCC1`, the Potency is 8.2 µM (active). Consider `CCCCCCCCC(=O)N[C@H](CN1CCCC1)[C@H](O)c1ccc2c(c1)OCCO2`, for which the Potency is 7.31 µM (active).

Consider `O=C(Nc1ccc2[nH]nc(-c3ccncc3)c2c1)[C@@H]1CCN(CC(=O)N2CCN(c3ccc(-c4ncccn4)cc3)CC2)C1`, for which the Potency is 10.3 µM (active). With `CCN1CCN(Cc2ccc(NC(=O)c3ccc(C)c(Oc4ccnc5[nH]ccc45)c3)cc2C(F)(F)F)CC1` the figure was 9.04 µM (active); with `N#Cc1cc(CN2CCC(Nc3ncnc4sc(Cl)cc34)CC2)ccc1F`, 14.6 µM (active); with `C=C1C(=O)OC2/C=C(\C)CC3C=C(CC/C=C(\C)CCC12)C(=O)O3` (stereo not drawn), 11.4 µM (active). With `C=C1C(=O)O[C@H]2C[C@@H](C)[C@@H]3CCC(=O)[C@@]3(C)C[C@H]12` the figure was 6.51 µM (active); with `C/C=C(/C)C(=O)O[C@H]1[C@H](OC(=O)/C(C)=C\C)[C@@]23C(CC1(C)C)[C@]1(CCC4[C@@]5(C)CC[C@H](O[C@@H]6O[C@H](C(=O)O)[C@@H](O)[C@H](O[C@@H]7O[C@H](CO)[C@H](O)[C@H](O)[C@H]7O[C@@H]7O[C@@H](C)[C@H](O)[C@@H](O)[C@H]7O[C@@H]7OC[C@@H](O)[C@H](O)[C@H]7O)[C@H]6O[C@@H]6O[C@H](CO)[C@H](O)[C@H](O)[C@H]6O)C(C)(C)C5CC[C@@]4(C)[C@]1(C)C[C@H]2O)O[C@H]3O` (stereo partly drawn), 1.74 µM (active); with `C=CC(=O)N1CCN(C(=O)CNc2cc(-c3ccccc3Cl)c(Cl)cc2OC)CC1`, 18.4 µM (active). With `CC(C)C[C@H](NC(=O)CNC(=O)OCc1ccccc1)C(=O)N[C@@H](Cc1ccccc1)C(=O)CCl` (Cbz-Gly-Leu-Phe-CH2Cl) the figure was 9.2 µM (active); with `Nc1nc(Nc2ccc3c(c2)CCC(N2CCCC2)CC3)nn1-c1cc2c(nn1)-c1ccccc1CCC2` (stereo not drawn), 8.2 µM (active); with `COc1ccc(CNc2nc(N(CCO)CCO)nc3c2ncn3C(C)C)cc1`, 4.61 µM (active). In the case of `C/C=C(/C)C(=O)O[C@H]1C=C(CO)C(=O)[C@H](OC(=O)/C(C)=C/CO)[C@H]1C(C)C`, the Potency was 3.6 µM (active). On to `Cn1sc(=O)n(Cc2ccccc2)c1=O`, for which the Potency is 6.51 µM (active). With `CCC(C(C)O)n1ncn(-c2ccc(N3CCN(c4ccc(OCC5COC(Cn6cncn6)(c6ccc(F)cc6F)C5)cc4)CC3)cc2)c1=O` (stereo not drawn) the figure was 5.8 µM (active); with `Cc1cc(N2CCN(C(=O)Oc3ccc(-c4ccccc4)cn3)CC2)c2ccccc2n1`, 8.2 µM (active); with `CC[C@@H](C)[C@@H]1OC2(C=C[C@H]1C)C[C@@H]1C[C@H](C/C=C(\C)[C@H](O[C@H]3C[C@H](OC)[C@H](O[C@H]4C[C@H](OC)[C@H](NC(C)=O)[C@H](C)O4)[C@H](C)O3)[C@H](C)/C=C/C=C3\CO[C@H]4[C@H](O)C(C)=C[C@@H](C(=O)O1)[C@@]34O)O2` (stereo partly drawn), 3.21 µM (active).

`CC1CCCC(O)CC(=O)c2c(O)cc(O)cc2CC(=O)O1` (stereo not drawn): the Potency is 8.05 µM (active). In the case of `FC(F)(F)c1ccc(CNc2ccc(Cc3c[nH]c4ncc(Cl)cc34)cn2)cn1`, the Potency was 26.3 µM (active). With `CC1(C)CC[C@]23CO[C@@]4(CCC5[C@@]6(C)CC[C@H](O[C@@H]7OC[C@H](O[C@@H]8O[C@H](CO)[C@@H](O)[C@H](O)[C@H]8O[C@@H]8OC[C@@H](O)[C@H](O)[C@H]8O)[C@H](O)[C@H]7O[C@@H]7O[C@H](CO)[C@@H](O)[C@H](O)[C@H]7O)[C@@](C)(CO)C6CC[C@@]5(C)[C@]4(C)C[C@H]2O)[C@@H]3C1` (stereo partly drawn) the figure was 3.48 µM (active); with `C=C1C(=O)O[C@@H]2[C@H]1CC[C@H](C)C(CCC(=O)O)C2(C)O` (stereo partly drawn), 23.1 µM (active); with `CCN1CCN(Cc2ccc(NC(=O)c3ccc(C)c(Oc4ncnc5[nH]c(C)cc45)c3)cc2C(F)(F)F)CC1`, 13 µM (active). For `COc1cc2c(cc1OC)CN(C(=O)/C=C/c1c(-c3ccccc3)n(C)c3ncccc13)CC2`, the Potency was 7.31 µM (active). With `C=C1C(=O)O[C@@H]2C[C@@]3(C)CCCC(=C)[C@]3(O)C[C@H]12` the figure was 13 µM (active).

As for `C/C=C(\C)C(=O)O[C@H]1C=C(CO)C(=O)[C@H](OC(C)=O)[C@H]1C(C)C`, the Potency is 8.05 µM (active). For `COc1cc(-n2cnc3cc(-c4ccc(Cl)cc4)sc3c2=O)ccc1OCCN1CCCC1` the value was 10.3 µM (active); for `C=C1C(=O)OC2/C=C(\COC(C)=O)CC/C=C(\C=O)CC(OC(=O)C(C)CC)C12` (stereo not drawn), 3.55 µM (active).
